PubChem BioAssay (Tox21)
Values without a mark were called inactive. The source made the active and inactive calls. Calls follow the shape of the dose curve; as a rule, active = well fitted curve in the direction sought with a large enough effect in the repeat runs; inconclusive = weak or mixed curves; inactive = flat fitted curve, though single readings scatter.

Assay: qHTS assay to test for compound auto fluorescence at 535 nm (green) in HepG2 cells (AID 720675)
Conditions: green autofluorescence 485/535 nm, 1 h; series mostly up to 91.3 µM
Excerpt: National Center for Advancing Translational Sciences [NCATS]
NIH Chemical Genomics Center [NCGC]
U.S. Environmental Protection Agency [EPA]
National Institutes of Environmental Health Sciences [NIEHS]
National Toxicology Program [NTP]
U.S. Food and Drug Administration [FDA]
Compound auto fluorescence often interferes with screening of the compound library against various biological targets and signaling pathways. Some of these compounds may have fluorophoric properties. Such properties may interfere with the assay outputs resulting in false positives and/or negatives. To decrease such complications and ensure the compound activities are relevant in terms of biological response, the Tox21 10K compound library was screened for auto fluorescence.
From the fluorophores used as reporter signals in our screening assays, the auto fluorescence equivalencies of compounds against three fluorophores have been evaluated: Triamterene, Fluorescein and Rose Bengal sodium for blue, green and red fluorescence, respectively. The fluorescence intensities were measured using Excitation/Emission wavelengths at 405/460nm, 485/535nm and 540/590nm for blue, green and red labels, respectively. This assay includes the green fluorescence data.
Tox21 Assay Protocol Summary:
2,000 HepG2 cells in 5 uL of culture medium (MEM containing 10% FBS) per well were dispensed into black wall/clear bottom 1536-well plates using a Multidrop Combi Dispenser (ThermoFisher Scientific, Waltham, MA). The assay plates were incubated overnight at 37 C to allow cell attachment to the well bottom, followed by the transfer of 23 nL compound or DMSO vehicle by a pintool work station (Kalypsys , San Diego, CA). After the assay plates were incubated for 1 hr at 37 C and 5% CO2, fluorescence intensities in the assay plates were measured by an Envision (PerkinElmer, Shelton, CT) plate reader using three labels for measuring blue, green and red fluorescence at […] 460, 535 and 590 nm respectively.
% is scaled to controls: 0 for no effect and ±100 for the full control effect.

| SMILES | outcome | fluorescence, % of fluorescein control |
| --- | --- | --- |
| CC(=O)C1CCCCC1=O (stereo not given) | inactive | – |
| NS(=O)(=O)Cc1noc2ccccc12 | inactive | – |
| C[C@H]1C[C@H]2[C@@H]3CCC4=CC(=O)C=C[C@]4(C)[C@H]3C(=O)C[C@]2(C)[C@@]1(O)C(=O)CO | inactive | – |
| CN(C)C(=O)Oc1cccc([N+](C)(C)C)c1 | inactive | – |
| CN1CC(=O)N/C1=N/C(=O)Nc1cccc(Cl)c1 | inactive | – |
| O=C(O)CNC(=O)c1ccc(CO)o1 | inactive | – |
| C=CCCC(=O)O | inactive | – |
| COc1cccc(OC)c1C(=O)N[C@@H]1C(=O)N2[C@@H]1SC(C)(C)[C@@H]2C(=O)O | inactive | – |
| CC[N+](CC)(CC)CCOc1cccc(OCC[N+](CC)(CC)CC)c1OCC[N+](CC)(CC)CC | inactive | – |
| CC1(C)OC[C@@H](COC(=O)CCc2ccc(OC[C@@H](O)CNCCNC(=O)N3CCOCC3)cc2)O1 | inactive | – |
| NC(=O)N1c2ccccc2CC(=O)c2ccccc21 | inactive | – |
| CN1CCC(=C2c3ccccc3CCc3cccnc32)CC1 | inactive | – |
| CO[Si](C)(OC)c1ccccc1 | inactive | – |
| CCOC(=O)c1ccccc1 | inactive | – |
| CCOC(=O)COc1cc(-n2ncc(C(F)(F)F)c(C)c2=O)c(F)cc1Cl | inactive | – |
| Nc1c2c(nc3c1CCC3)CCCC2 | inactive | – |
| C=C(C)C(=O)OCC1CCCO1 (stereo not given) | inactive | – |
| CCN1CCOCC1 | inactive | – |
| CC1=C(C/C=C(\C)CCC[C@H](C)CCC[C@H](C)CCCC(C)C)C(=O)c2ccccc2C1=O | inactive | – |
| CCC(C)(CCCC(C)C)OC(C)=O (stereo not given) | inactive | – |

| SMILES | outcome | fluorescence, % of fluorescein control |
| --- | --- | --- |
| CCCCc1nc(Cl)c(CO)n1Cc1ccc(-c2ccccc2-c2nn[nH]n2)cc1 | inactive | – |
| Nc1ccncc1N | inactive | – |
| CC(C(=O)O)c1cccc(Oc2ccccc2)c1 (stereo not given) | – | 0.0036% [at 18.6 µM] |
| CC(N)C12CC3CC(CC(C3)C1)C2 (stereo not given) | inactive | – |
| CCOc1ccc2nc(S(N)(=O)=O)sc2c1 | inactive | – |
| O=C(O)c1cn(C2CC2)c2cc(N3CCNCC3)c(F)cc2c1=O | – | 0.0071% [at 18.6 µM] |
| CC(=O)c1ccccc1[N+](=O)[O-] | inactive | – |
| COc1cc(C(=O)NCc2ccc(OCCN(C)C)cc2)cc(OC)c1OC | – | 0.0603% [at 18.6 µM] |
| CCN(C=O)CC | inactive | – |
| C[N+]1(C)CCCC(OC(=O)C(O)(c2ccccc2)c2ccccc2)C1 (stereo not given) | – | -0.152% [at 18.6 µM] |
| C1CCC2(CCCCO2)OC1 | inactive | – |
| CCC(C(=O)NC(=O)NC(C)=O)c1ccccc1 (stereo not given) | inactive | – |
| COc1cc2c(cc1OC)-c1cc3ccc(OC)c(OC)c3c[n+]1CC2 | inactive | – |
| CCCCCCCCN1CCCC1=O | inactive | – |
| CN(C)[C@@H]1C(=O)C(C(=O)NCN2CCCC2)=C(O)[C@@]2(O)C(=O)C3=C(O)c4c(O)cccc4[C@@](C)(O)C3C[C@@H]12 (stereo not given in full) | inactive | – |
| CC/C=C\CCOC(C)OCC (stereo not given) | inactive | – |
| CC(C)(C#N)Nc1nc(Cl)nc(NC2CC2)n1 | inactive | – |
| CC(C)(C)C(=O)c1ccccc1 | inactive | – |
| N[C@H](C(=O)O)[C@@H](O)c1ccc(O)c(O)c1 | inactive | – |
| O=C(O)CNC(=O)c1ccccc1 | inactive | – |
